Source: PubChem BioAssay AID620 (Sanford-Burnham Center for Chemical Genomics, 2007)
The whole screen tested about 87,000 compounds, of which about 360 (0.41%) were called active. The full list was thinned out, with actives kept by preference. Values without a mark were called inactive. No stated cut-off is given here; in the data, active means cytotoxicity above about 50%; inactive means the rest.

Assay: HT1080 cell viability loss – fluorescence readout (AID 620);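 further: cells exposed to compound overnight then 4 h with Alamar Blue; 0% = vehicle DMSO and 100% = killing control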
Conditions: at 10 µM, active compounds read high
With Cc1ccc2c(c1)c1c3n2CCN(C(=O)CN2CCN(C)CC2)C3CCC1 (stereo not given) the cytotoxicity was 12.8%.
With CCCSc1nnc(Sc2nnnn2-c2ccccc2)s1 the cytotoxicity was 60% (active).
With Nc1nc(SCc2ccc(Cl)cc2)ns1 the cytotoxicity was -0.5%.
In the case of CCOc1cc(C2CC(=O)Nc3cc(C)c(C)cc32)ccc1O (stereo not given), the cytotoxicity is reported as -0.2%.
With CCc1cccc(CC)c1NC(=O)CN1CC(C)SC1=NC1CCCCC1 (stereo not given) the cytotoxicity was -4.4%.
For O=C(CSc1ncn(-c2ccccc2)n1)c1cccs1, the cytotoxicity was -3.1%.
In the case of COC(=O)c1ccc(NC(=O)CSc2nncn2C)cc1, the cytotoxicity is reported as 3.9%.
In the case of CC(C)c1ccc(NC(=S)NCc2cccs2)cc1, the cytotoxicity is reported as -17.4%.
With CN(C)/C=C(\C(=O)c1ccc(Cl)cc1)c1nnnn1-c1ccc(Cl)cc1 the cytotoxicity was 5.8%.
NC(=O)C1CCN(C(=S)c2cccs2)CC1 gave a cytotoxicity of 8.7%.
Work on C=CCSc1ncc(C#N)c(N)n1 yielded a cytotoxicity of 14.9%.
Compound COc1ccc(CNC(=O)C2CC(c3ccc(OC)cc3)=NO2)cc1 (stereo not given) has a cytotoxicity of -0.6%.
With O=C(Nc1ccc(N2CCN(C(=O)c3ccco3)CC2)c(Cl)c1)c1cc2ccccc2o1 the cytotoxicity was 81.6% (active).
In the case of CN(C)CCNC(=O)c1coc(=O)c(Br)c1, the cytotoxicity is reported as -5.5%.
For CCOC(=O)CNc1c(-c2ccc(OC)cc2)nc2ccc(Cl)cn12, the cytotoxicity was 73.3% (active).
With N#CCSc1nnc(Cc2cccs2)n1C1CCCCC1 the cytotoxicity was 11.1%.
In the case of COc1ccc2c(c1)Sc1ccccc1N2CCN(C)C, the cytotoxicity is reported as 58.8% (active).
Work on Cc1cccc(OCCn2c(NC(=O)c3ccco3)nc3ccccc32)c1 yielded a cytotoxicity of 5.5%.
COCCNc1nnc(SCC(=O)c2ccc3c(c2)OCO3)s1 showed a cytotoxicity of 1.3%.
For C=CCSc1nccc(-c2nn(-c3ccc(C)cc3)ccc2=O)n1, the cytotoxicity was 44.5%.
With COc1ccc(CCn2c(-n3nc(C)cc3C)nc3c2c(=O)[nH]c(=O)n3C)cc1 the cytotoxicity was 55.6% (active).
COC(=O)CSc1nnc(CNS(=O)(=O)c2ccc(C)cc2)n1C gave a cytotoxicity of 6.8%.
For CCN(CC)c1ccc(-c2nn3c(-c4cccnc4)nnc3s2)cc1, the cytotoxicity was 2.9%.
Compound CC(=O)c1ccc(NC(=O)C(Cc2ccccc2)NC(=O)c2ccco2)cc1 (stereo not given) has a cytotoxicity of 16.9%.
COc1cc(C2CC(=O)c3c([nH]c(C(=O)OCCOC(C)C)c3C)C2)cc(OC)c1OC (stereo not given) showed a cytotoxicity of -1.3%.
In the case of Cc1ccc(NS(=O)(=O)c2ccccc2Cl)c2c1CC(C)(C)O2, the cytotoxicity is reported as 62.3% (active).
In the case of Cc1cccc2cc(C#N)c(SCC(=O)N3CC(=O)Nc4ccccc43)nc12, the cytotoxicity is reported as 62.5% (active).
Compound COC(=O)c1sc(NC(=O)c2oc3ccccc3c2C)nc1C has a cytotoxicity of -14.4%.
With N#Cc1cn(CCCOc2ccccc2)c2ccccc12 the cytotoxicity was 24.2%.
With CC(C)Oc1ccccc1C1CC(=O)Nc2cc3c(cc21)OCO3 (stereo not given) the cytotoxicity was 67.4% (active).
Work on C=CCOn1c(C)c(C(C)=O)c2c3nonc3ccc21 yielded a cytotoxicity of 2.2%.
In the case of COCCNC(=O)CN(Cc1ccc2c(c1)OCO2)C(=O)CCC(=O)Nc1nccs1, the cytotoxicity is reported as -8.1%.
Work on Cn1c(SCc2ccon2)nc2ccccc2c1=O yielded a cytotoxicity of 2.4%.
In the case of CCOc1cc(/C=N/n2cnnc2)cc(Br)c1O, the cytotoxicity is reported as 0.3%.
For COc1ccc(NC(=O)Cn2nnc(C(=O)NCc3ccco3)c2N)c(OC)c1, the cytotoxicity was -0.4%.
Compound COc1cccc(Oc2nnnn2-c2ccccc2)c1 has a cytotoxicity of -0.2%.
Work on COc1ccc(C(=O)Oc2ccc(/C=N/O)cc2)cc1 yielded a cytotoxicity of 2.6%.
For COc1ccc(S(=O)(=O)n2nc(-c3cc(OC)c(OC)c(OC)c3)cc2N)cc1OC, the cytotoxicity was 1.5%.
With N#Cc1ccccc1Cn1c(=O)n(C2CCCC2)c(=O)c2ccccc21 the cytotoxicity was 4.1%.
For CCSc1nnnn1-c1ccccc1, the cytotoxicity was 11%.
For CSc1nc(C)c2cc(C)oc2n1, the cytotoxicity was 10.3%.
For c1ccc(-c2cn3c(n2)CCc2ccc4cccnc4c2-3)cc1, the cytotoxicity was 37%.
Work on CC1(C)CC2CC(C)(CN2C(=O)Cc2ccccc2)C1 (stereo not given) yielded a cytotoxicity of -25%.
For COc1cc([C@@H]2c3cc4c(cc3[C@H](O)[C@H]3COC(=O)[C@H]23)OCO4)cc(OC)c1OC, the cytotoxicity was 68.5% (active).
Cc1cc2c(N)cccc2nn1 gave a cytotoxicity of -9.9%.
CCc1ccc(OC)c(S(=O)(=O)Nc2ccccc2C)c1 showed a cytotoxicity of 3.8%.
With Cc1ccc2[nH]c(=O)c(-c3nc4ccccn4c3NCc3ccco3)cc2c1 the cytotoxicity was -4.4%.
For Cc1csc(NC(=O)CN2C(=O)C3CC=CCC3C2=O)n1 (stereo not given), the cytotoxicity was -13.5%.
For CC12CCC(C(=O)N3CCN(Cc4ccccc4)CC3)(OC1=O)C2(C)C (stereo not given), the cytotoxicity was 0.4%.
In the case of Cc1c(NC(=O)c2ccc(=O)oc2)c(=O)n(-c2ccccc2)n1C, the cytotoxicity is reported as 32.6%.
For Cc1cccc(Nc2nn3c(=O)c4ccccc4nc3s2)c1, the cytotoxicity was 6.1%.
With CO/N=C/C(=N\Nc1ccc(C)cc1)C(=O)c1ccc(OC)cc1 the cytotoxicity was 53.7% (active).
COc1ccc(Cl)cc1NS(=O)(=O)c1ccc(OC)c(OC)c1 showed a cytotoxicity of -2.2%.
COc1ccc2nc(-c3cccc(N)c3)[nH]c2c1 gave a cytotoxicity of 33.4%.
In the case of O=C1c2[nH]nc(-c3ccccc3O)c2C(c2cccc(Cl)c2)N1Cc1ccco1 (stereo not given), the cytotoxicity is reported as 3.9%.
Compound COc1ccc(OC)c(S(=O)(=O)Nc2cc(OC)c(Cl)cc2OC)c1 has a cytotoxicity of 9.8%.
For COc1ccc(NC(=O)/C(Cl)=C(/Cl)S(=O)Cc2ccccc2)cn1 (stereo not given), the cytotoxicity was 95.5% (active).
With Cc1ccc(S(=O)(=O)Nc2ccnc3ccccc23)cc1 the cytotoxicity was 5.4%.
COc1ccc(C(=O)N2CCc3cc(OC)c(OC)cc3C2)cc1OC gave a cytotoxicity of -5.5%.
Cc1cccc(NS(=O)(=O)c2cc(C(=O)N3CCN(C)CC3)ccc2C)c1 gave a cytotoxicity of -3.1%.
With COC(=O)c1ccc(Cl)c(NS(=O)(=O)c2ccc3c(c2)OCCO3)c1 the cytotoxicity was 35.5%.
CCn1c(SCC(=O)Nc2ccccc2)nc2c1c(=O)n(C)c(=O)n2C gave a cytotoxicity of -1.6%.
For CC1(C)OC(=O)N(c2ccccc2)C12C=Cc1cc(Br)ccc1O2 (stereo not given), the cytotoxicity was -10.5%.
COc1ccc(OCc2nc3ccccc3[nH]2)cc1 showed a cytotoxicity of 5.1%.
Compound O=S(=O)(c1ccccc1)N1CCN(S(=O)(=O)c2ccccc2)C1 has a cytotoxicity of -4.1%.
For CCOC(=O)N1CCC(NC(=O)c2ccc3c(c2)sc2nc(-c4cccc(OC)c4)cn23)CC1, the cytotoxicity was 11.5%.
Compound COc1cc(NC(=O)c2cccs2)c(C(=O)OCC(=O)NCc2ccccc2)cc1OC has a cytotoxicity of 9.6%.
With O=C(Nc1ccc(N2CCOCC2)c(Cl)c1)c1c(F)c(F)c(F)c(F)c1F the cytotoxicity was 8.9%.
For O=C(OC(C(=O)NC1CCCC1)c1ccccn1)c1cccs1 (stereo not given), the cytotoxicity was -10%.
For COc1cccc(-c2nnc(SCC(N)=O)n2-c2ccc(Cl)cc2)c1, the cytotoxicity was -0.4%.
With Cn1cc(/C=N/n2cnc3scc(-c4ccccc4)c3c2=O)c2ccccc21 the cytotoxicity was 52.6% (active).
Cc1cc(C(=O)COc2cccc(-n3cnnn3)c2)c(C)n1-c1ccccc1 showed a cytotoxicity of 27%.
In the case of COc1ccc(-n2c3c(cc(C(=O)Nc4ccc(C)cc4)c2=O)C(=O)CCC3)cc1, the cytotoxicity is reported as 14.6%.
O=C(N1CCN(CCO)CC1)N1c2ccccc2C=Cc2ccccc21 showed a cytotoxicity of 3.2%.
Cc1ccc(S(=O)(=O)N(C)c2ccc(OCC(=O)OCc3c(C)noc3C)cc2)cc1 gave a cytotoxicity of 11.5%.
CC1CCCCC1NC(=O)CSc1nncs1 (stereo not given) showed a cytotoxicity of -0.9%.
With CCOC(=O)c1[nH]c(C)c(C(=O)c2cc(F)ccc2F)c1C the cytotoxicity was 57.2% (active).
COc1cc(C2C(C#N)=C(C)NC3=C2C(=O)CC(C)(C)C3)cc(OC)c1O (stereo not given) showed a cytotoxicity of -2.1%.
N=c1c(C(=O)NC2CCCC2)cc2c(=O)n3ccccc3nc2n1C1CCCC1 showed a cytotoxicity of 7.6%.
With Nc1nc(SCC(=O)Nc2ccccc2Sc2ccc(Cl)cc2)n[nH]1 the cytotoxicity was 74.3% (active).
Work on CCN1CCCC1CNC(=O)CN1C(=O)COc2ccc(C)cc21 (stereo not given) yielded a cytotoxicity of -4.1%.
With Cc1cc(=O)c2ccccc2[nH]1 the cytotoxicity was 26.5%.
In the case of Cc1cc(=O)oc2cc(OCC3CC(c4ccccc4Cl)=NO3)ccc12 (stereo not given), the cytotoxicity is reported as 63.5% (active).
CN(C)CCCNC(CC(=O)Nc1ccc(Cl)cc1)C(=O)O (stereo not given) gave a cytotoxicity of -0.1%.
For Fc1ccc(-c2cc3nc4c(c(N5CCOCC5)n3n2)CCCC4)cc1, the cytotoxicity was -15.8%.
With Cc1ccc2c(c1)[C@@H]1CN(C)CC[C@@H]1N2S(=O)(=O)c1ccc(F)cc1 the cytotoxicity was 3.2%.
With CCN1/C(=C/c2ccc3ccccc3[n+]2CC)C=Cc2ccccc21 the cytotoxicity was 54.3% (active).
In the case of Cc1ccc(NC(=O)Cn2nnc(-c3ccccc3NC(=O)c3cccs3)n2)cc1, the cytotoxicity is reported as 61.8% (active).
Cc1ccc(S(=O)(=O)NCc2cccnc2)s1 showed a cytotoxicity of -11.9%.
For CCCCCOc1ccc(C(=O)C(c2ccccc2)N2CCOCC2)cc1 (stereo not given), the cytotoxicity was -2%.
With O=C(c1cccc(F)c1)N1CCN(Cc2c[nH]c3ccccc23)CC1 the cytotoxicity was 2.4%.
For COC(=O)C1=C(C)Nc2nnnn2C1c1cccnc1 (stereo not given), the cytotoxicity was 10%.
COc1ccc(OC)c(C2=Nn3c(nnc3-c3ccncc3)SC2)c1 showed a cytotoxicity of 2.2%.
With O=C(COc1cccc2ccccc12)N1CCN(c2ccccn2)CC1 the cytotoxicity was -9%.
In the case of CS(=O)(=O)N(CC(=O)N1CCCCC1)c1sc2c(c1C#N)CCCC2, the cytotoxicity is reported as 15.6%.
For CCOC(=O)c1[nH]c(C)c(C(=O)c2ccc(C)cc2)c1C, the cytotoxicity was 59.5% (active).
In the case of Cc1ccc(-n2c(C)nc3c(cnn3-c3ccc(F)cc3)c2=O)cc1, the cytotoxicity is reported as -1.6%.
COC(=O)c1ccc(Oc2nc(C)cc(Oc3ccccc3)n2)cc1 gave a cytotoxicity of 11.3%.
For COc1ccc(-n2nnnc2S(=O)(=O)CC(=O)N2CCCCC2)cc1, the cytotoxicity was 54.3% (active).
With CCOC(=O)c1[nH]c(C)c(C(=O)Nc2ccc(C)c(Cl)c2)c1C the cytotoxicity was 22.7%.
